The text below walks through data of PubChem BioAssay (NCI).

What all share (test): NCI-60 one-dose screen, 48 h (100 = growth as untreated, 0 = no growth, -100 = all killed)
The subject of test [1] is HCT-15 colon. Particulars: 10 µM unless noted.
The test system of test [2] is HT29 colon. Particulars: 10 µM unless noted.
Test [3] concerns SNB-75 CNS. Particulars: 10 µM unless noted.
Test [4] relates to SNB-19 CNS. The settings on record: 10 µM unless noted.
For test [5], the system named is U251 CNS. The settings on record: 10 µM unless noted.
In test [6] the test system is PC-3 prostate. The settings on record: 10 µM unless noted.
In test [7] the test system is SK-MEL-5 melanoma. Particulars: 10 µM unless noted.
Test [8] relates to UACC-62 melanoma. The settings on record: 10 µM unless noted.
In test [9] the test system is LOX IMVI melanoma. The settings on record: 10 µM unless noted.
The test system of test [10] is SK-MEL-28 melanoma. The settings on record: 10 µM unless noted.
For test [11], the system named is SK-MEL-2 melanoma. The settings on record: 10 µM unless noted.
The subject of test [12] is EKVX NSCLC. The settings on record: 10 µM.
Test [13] relates to SN12C renal. Particulars: 10 µM unless noted.
Test [14] concerns UO-31 renal. The settings on record: 10 µM unless noted.
The test system of test [15] is TK-10 renal. The settings on record: 10 µM unless noted.
For test [16], the system named is ACHN renal. Particulars: 10 µM unless noted.
The test system of test [17] is CAKI-1 renal. The settings on record: 10 µM unless noted.
In test [18] the test system is A498 renal. Particulars: 10 µM unless noted.
The test system of test [19] is CCRF-CEM leukemia. The settings on record: 10 µM.
In test [20] the test system is MOLT-4 leukemia. Particulars: 10 µM unless noted.

This is part of a sample that, as a whole, favours compounds with a hit. Of some 83,000 tested, about 20% had one in any assay.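 Compound tested at a single concentration for 48 hours in 96-well plates; a percent growth value below 10 was scored as active.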 Values without a mark were called inactive. Activity calls are given as the source filed them.

In the case of `Cc1c(O)c(N=Nc2ccc(C(=O)O)c(O)c2)c2ccccc2c1O`, the growth in [1] was 117%; in [2], 96.9%; in test [3] it was 109%; in test [4], 105%; in [5], 101%; in test [6] it was 77.4%. Moreover, the growth was 96.1% in test [7]; 92.5% in test [8]; 86.4% in [9]; 131% in test [10]; 92.7% in [11]; 66.4% in test [12]. For the same molecule, the growth in test [13] is 96.3%; in test [14] it was 74.3%; in [15], 116%; in [16], 97.6%; in [17] it was 84.5%; in test [18] it was 86.3%. Moreover, the growth was 112% in test [19] and 76.6% in test [20].

On to `COc1cccc2c1nc1cccc(OC)c1[n+]2[O-]`, for which the growth in test [1] was 47.4%; in [2] it was 53.9%; in test [3], 58.3%; in [4], 46.9%; in [5], 46.6%; in test [6] it was 73.2%. Further, the growth in [7] is 62%; in test [8] it was 39.6%; in test [9], 31.9%; in test [10], 103%; in test [11] it was 35.6%; in test [12], 57.8%. Besides, the growth was 43.7% in test [13]; -0.522% (active) in test [14]; 75.8% in [15]; 2.52% (active) in test [16]; 52.8% in [17]; 65.4% in test [18]. In addition, the growth in test [19] was 3.09% (active); in [20], -1.14% (active).

As for `CCOC(=O)C1=C(C(F)(F)F)NC(=O)NC1CN1C(=O)c2ccccc2C1=O` (stereo not given), the growth in test [1] was 123%; in [2] it was 113%; in test [3], 98.4%; in [4], 111%; in test [5] it was 107%; in [6], 92%. Also, the growth in test [7] was 111%; in test [8], 92.9%; in test [9] it was 111%; in [10], 113%; in test [11], 109%; in test [12], 104%. Further, the growth in [13] was 104%; in test [14], 102%; in test [15], 122%; in test [16], 120%; in test [17], 114%; in test [18], 118%. Further, the values for the growth in test [19] and in [20] were -21.1% (active) and 70.5%, respectively.

Consider `CCCCCCCCc1ccc(OCCOCC[N+](C)(C)CC)cc1` (tested in a mixture with another compound), for which the growth was 98.4% in test [1]; 25.5% in test [2]; 9.08% (active) in test [3]; 16.4% in test [4]; 20.8% in [5]; 42.6% in test [6]. The growth is -52.3% (active) in test [7]; 9.07% (active) in test [8]; 29.1% in test [9]; 16% in [10]; 11.5% in test [11]; 71% in test [12]. Moreover, the growth was 21.5% in test [13]; 89.4% in [14]; 96.1% in [15]; 102% in test [16]; 98.8% in test [17]; 73.8% in [18]. The growth in test [19] was 28.7%; in [20], 51.4%.

Consider `CCCC(CCC)Oc1ccc(CCCC2=C(O)c3ccccc3C(=O)C2=O)cc1`, for which the growth in [1] was 21.7%; in test [2] it was 25.8%; in test [3], 46.1%; in test [4] it was 28.2%; in test [5], 27.1%; in [6], 27.7%. The growth in test [7] was 13.1%; in test [8], 30.4%; in test [9], 5.38% (active); in [10], 59.2%; in test [11] it was 27.7%; in test [12], 26.3%. In addition, the growth in test [13] is 45.5%; in test [14], 47.3%; in test [15], 36.2%; in test [16], 29.9%; in test [17], 64.4%; in test [18], 31%. For the same molecule, the growth in test [19] was 36.1%; in [20] it was 38.1%.

`O=S(=O)(Cc1cccc2c(CS(=O)(=O)c3ccc(Cl)cc3)cccc12)c1ccc(Cl)cc1`: the growth in test [1] is 92.8%; in test [2], 93.7%; in [3], 88.1%; in test [4], 104%; in test [5], 104%; in test [6], 92%. Also, the growth in test [7] was 92.3%; in test [8], 98.3%; in [9] it was 94.1%; in test [10] it was 107%; in test [11], 98.8%; in [12], 82.4%. Further, the growth in test [13] was 98.6%; in test [14], 106%; in [15], 113%; in test [16], 96.7%; in test [17] it was 73%; in test [18], 109%. In addition, the values for the growth in [19] and in test [20] were 90.7% and 95.5%, respectively.

As for `C=C(C)[C@@H]1CC[C@]2(COC(=O)c3ccccc3C(=O)O)CC[C@]3(C)[C@H](CC[C@@H]4[C@@]5(C)CCCNC(C)(C)[C@@H]5CC[C@]43C)[C@@H]12`, the growth in [1] is 58%; in [2] it was 26.6%; in test [3], 75%; in [4], 71%; in [5], 44.8%; in test [6], 20.8%. The growth in [7] is 46.2%; in test [8], 75.6%; in [9], 48.3%; in test [10], 74.4%; in test [11], 94.4%; in [12] it was 78.6%. The growth in test [13] was 59.3%; in test [14] it was 72.7%; in [15], 65.6%; in test [16], 65%; in [17], 91.7%; in test [18], 113%. Also, the growth in test [19] was 28.8%; in test [20] it was -7.13% (active).

Take `CC(=O)N1N=C(c2ccc(Cl)cc2)CC1c1cn(-c2ccccc2)nc1-c1ccc([N+](=O)[O-])cc1` (stereo not given): the growth was 92.6% in [1]; 93.8% in test [2]; 72.5% in test [3]; 90.1% in [4]; 96.9% in test [5]; 108% in [6]. Moreover, the growth is 101% in test [7]; 85.1% in test [8]; 97.8% in test [9]; 110% in test [10]; 129% in [11]; 98.8% in [12]. Besides, the growth in test [13] was 96.8%; in test [14] it was 107%; in test [15], 111%; in test [16], 96.8%; in test [17], 83.5%; in test [18] it was 109%. Further, the growth in test [19] was 105%; in test [20], 110%.
